The list is not random: actives were taken first. Their share in the collection is about 8.7%.
Pf growth 48h: Primary qHTS for delayed death inhibitors of the malarial parasite plastid, 48 hour incubation | actives 5.9% (n = 310,000) | AID 504832, 2011 | P. falciparum luciferase growth in erythrocytes, 48 h | Potency, µM (top dose mostly 28.7 µM), hits mostly inhibitors
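First compound was added to culture medium, then infected red cells at 0.1% parasitemia and 2% hematocrit (final). After incubation at 37 C under 5% CO2, luciferase detection reagent was dispensed and light output recorded.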
Vaccinia mCherry: qHTS for Stage-Specific Inhibitors of Vaccinia Orthopoxvirus: mCherry Reporter Primary qHTS | Vaccinia virus mCherry reporter infection, fluorescence | Potency, µM (series often up to 36.5 µM), hits mostly inhibitors | actives 0.63% (n = 310,000); calls by dose curve; tested in A549 cells; also: nearly all actives have a fitted effect of over 35% in size
AMA1-RON2 inh: qHTS for Inhibitors of AMA1-RON; Towards Development of Antimalarial Drug Lead: Primary Screen. AlphaScreen AMA1-biotinylated RON2 peptide binding. Potency, µM (highest dose often 58.2 µM), usual class: inhibitors. actives 0.2% (n = 360,000). AID 720542, 2013; also: nearly all actives have a fitted effect of over 45% in size
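AMA1 (3D7) with his tag at 25 nM final met compounds first, then biotinylated RON2 peptide at 25 nM; detection used donor plus acceptor beads, 10 µg/mL apiece, read by AlphaScreen after 30 min at room temperature.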
Pf growth 96h: Primary qHTS for delayed death inhibitors of the malarial parasite plastid, 96 hour incubation | Potency, µM (titrated, usually from 28.7 µM), usual class: inhibitors | actives 6.9% (n = 320,000) | P. falciparum luciferase reporter growth, 96 h
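P. falciparum expressing integrated firefly luciferase, in erythrocytes at 2% hematocrit, 0.05% parasitemia, incubated with compounds 96 h at 37 C, 5% CO2. Growth inhibition read as loss of luminescence; two-generation exposure targets delayed-death apicoplast inhibitors.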
VACV Venus inh: qHTS for Stage-Specific Inhibitors of Vaccinia Orthopoxvirus: Venus Reporter Primary qHTS | Vaccinia virus Venus reporter expression, fluorescence | Potency, µM (series often up to 36.5 µM), hits mostly inhibitors | actives 0.46% (n = 330,000); calls by dose curve; tested in A549 cells; also: nearly all actives have a fitted effect of over 30% in size
Large screens that a line does not name were inactive. Unless noted, calls follow the shape of the dose curve; as a rule, active = well fitted curve in the direction sought with a large enough effect; inconclusive = small, poorly fitted or top-dose-only effect, or another doubt; inactive = no such curve, though single readings can be large; an effect the other way counts as inactive or inconclusive.

CCC1=C(OC(=O)N(CC)CC)N2C(=O)OC(=NCC3CC3)[C@]2(Cc2ccccc2)[C@H]2C1=CC[C@H]1C(=O)N(CC)C(=O)[C@H]12	Pf growth 48h 7.4µM, Pf growth 96h 13µM, VACV Venus inh inconclusive
CCc1cc(C(=O)Nc2cc(S(=O)(=O)N(CC)CC)ccc2N2CCN(C)CC2)sc1C	Pf growth 48h inconclusive, Pf growth 96h 2.62µM
COc1cc(=O)n2c(c1C(=O)N(C)Cc1ccsc1)CCN(Cc1c(C)nc3sccn13)CC2	none (no result: Pf growth 48h, AMA1-RON2 inh, Pf growth 96h)
CC(=O)OCc1cnc(C)c2oc(=O)c(C(=O)Nc3cccc(F)c3)cc12	none (no result: Pf growth 48h, AMA1-RON2 inh, Pf growth 96h)
Cc1ccc(S(=O)Cc2nc(-c3ccc(C(=O)NC(C)c4ccccc4)cc3)oc2C)cc1 (stereo not given)	none (no result: Pf growth 48h, AMA1-RON2 inh, Pf growth 96h)
CC(C)CCn1nnc2sc(-c3ccccc3)cc2c1=O	none (no result: Pf growth 48h, AMA1-RON2 inh, Pf growth 96h)
CCN(CC)S(=O)(=O)c1ccc(N2CCCCC2)c(C(=O)Nc2ccccc2N2CCOCC2)c1	Pf growth 96h 4.15µM (no result: Pf growth 48h)
CCCn1ccc2c(OCC(=O)Nc3cc(C)ccc3C)cccc2c1=O	none (no result: Pf growth 48h, AMA1-RON2 inh, Pf growth 96h)
CCOC(=O)N1CCN(Cc2nc3c(c(=O)[nH]c(=O)n3C)n2Cc2cc(C)ccc2C)CC1	Pf growth 48h 13µM (no result: Vaccinia mCherry, VACV Venus inh)
CCN(Cc1nc2cc(Cl)ccc2c(=O)[nH]1)C(=O)c1ccc(C)c(NC(=O)c2ccco2)c1	Pf growth 48h 9.28µM, Pf growth 96h 8.28µM (no result: Vaccinia mCherry, VACV Venus inh)
Cn1ccnc1C1CCCCN1C(=O)CN1Cc2ccccc2OC(c2ccccc2F)C1 (stereo not given)	none (no result: Pf growth 48h, AMA1-RON2 inh, Pf growth 96h)
O=C1OCC2=C1C(c1ccc(F)cc1)c1cc3c(cc1N2)OCO3 (stereo not given)	Vaccinia mCherry inconclusive, VACV Venus inh inconclusive
CC(C)N1CCN(c2ccc(OCC3COC(Cn4cncn4)(c4ccc(Cl)cc4Cl)O3)cc2)CC1 (stereo not given)	none (no result: Pf growth 48h, Pf growth 96h)
O=C1NC(=S)SC1=Cc1ccccc1Cl	none (no result: Pf growth 48h, Pf growth 96h)
CCOC(=O)c1cc(NC(=O)c2cccs2)ccc1N1CCOCC1	none
CC(=O)Oc1ccc2ccc(=O)oc2c1	Vaccinia mCherry 100µM, VACV Venus inh 0.0025µM
C[N+]1(CC(=O)c2ccc(Oc3ccccc3)cc2)CCOCC1	none (no result: Pf growth 48h, AMA1-RON2 inh, Pf growth 96h)
COc1ccc(CCN2CCCn3c2nc2c3c(=O)n(Cc3ccccc3F)c(=O)n2C)cc1OC	Pf growth 48h 2.3µM, Pf growth 96h 2.9µM
CCOc1ccc(/C=N/OCC(=O)NC(c2ccccc2)c2ccccc2)cc1	Pf growth 48h 7.38µM, Vaccinia mCherry inconclusive, Pf growth 96h 9.28µM, VACV Venus inh inconclusive
CCOc1ccc(CNC(=O)Cn2c(=O)c3cccn3c3ccc(F)cc32)cc1	none (no result: Pf growth 48h, AMA1-RON2 inh, Pf growth 96h)
Cc1nn2c(-c3ccco3)nnc2c2ccccc12	none (no result: Vaccinia mCherry, VACV Venus inh)
CCN(Cc1nc2cc(Cl)ccc2c(=O)[nH]1)C(=O)c1nn(C)c(=O)c2ccccc12	Pf growth 48h 8.28µM, Pf growth 96h inconclusive
COc1cc(NC(=O)C2CCCC2)c(OC)cc1Cl	Pf growth 96h 9.3µM (no result: Pf growth 48h)
COc1ccc(S(=O)(=O)N2CCC(C(=O)Nc3cccc(C(C)=O)c3)CC2)cc1	Pf growth 48h 12µM, Pf growth 96h inconclusive, VACV Venus inh inconclusive (no result: Vaccinia mCherry)
CCOC(=O)c1ccc(N2C(=O)c3n[nH]c(-c4ccco4)c3C2c2ccc(OCC)cc2)cc1 (stereo not given)	none (no result: Pf growth 48h, AMA1-RON2 inh, Pf growth 96h)
CCOC(=O)c1c(C(=O)OCC)c(C)n(Cc2cc(OC)c(OC)c(OC)c2)c1C	Pf growth 48h inconclusive, Pf growth 96h 12µM
COc1ccc(NC(=O)c2ccco2)cc1NC(=O)COc1cc(C)ccc1C(C)C	VACV Venus inh inconclusive (no result: Pf growth 48h, AMA1-RON2 inh, Pf growth 96h)
COC(=O)c1sccc1S(=O)(=O)N1CCN(c2ccc(C(C)=O)cc2)CC1	none (no result: Pf growth 48h, AMA1-RON2 inh, Pf growth 96h)
CCN(Cc1nc2cc(Cl)ccc2c(=O)[nH]1)C(=O)c1cc(C2CC2)nn1-c1ccccc1	Pf growth 48h inconclusive, Pf growth 96h inconclusive
COc1ccccc1CNCC(O)Cn1c2ccccc2c2ccccc21 (stereo not given)	Pf growth 48h 1.5µM, Pf growth 96h 2.1µM (no result: Vaccinia mCherry, VACV Venus inh)
COc1ccc(C(=O)Nc2cc(OC)c(Cl)cc2OC)cc1	Pf growth 96h 5.2µM
